# Hits are enriched below; roughly 3% of the tested compounds scored in any of these assays.
# MITF TRPM1 inh = inhibitors of MITF-driven TRPM1 promoter in melanoma cells | SK-MEL-5 TRPM1 promoter luciferase, 24 h | inhibition, % at 12.5 µM | actives 0.83% (n = 330,000) | AID 488899;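 active means mean inhibition across replicates of 60% or more, whatever share of single replicates reaches that level; inconclusive means some that reach 60%, reason not given; inactive means mean inhibition across replicates below 60%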
# KKLEB tox = CF airway cell cytotoxicity counter-screen | KKLEB CF airway cells viability, ATPlite luminescence, overnight; stronger effect = lower value; cells stimulated with P. aeruginosa culture filtrate | AID 602141 | activity change (cytotoxicity), % at 5 µM | actives 0.36% (n = 360,000);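 active means corrected activity change at or below -50% at 5 µM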
# HIF-2a inh = blocks HIF-2a reporter activity. 786-0 RCC cells HIF-2a reporter, luciferase luminescence, overnight. actives 0.72% (n = 360,000). inhibition, % at 18.8 µM. AID 624352;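 active means inhibition of the luminescence signal of 40% or more relative to plate controls, in a single-dose primary screen at 18.75 µM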
# CF NFkB inh = inhibitors of cystic fibrosis induced NF-kB; KKLEB NF-kB-GFP reporter, PAF-induced, GFP fluorescence overnight; inhibition, % at 5 µM; actives 0.86% (n = 360,000); AID 588850;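 active means at least 50% inhibition at 5 µM, scaled per plate between neutral and stimulator controls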;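 further: PAF is a Pseudomonas aeruginosa culture filtrate used as stimulus; plate controls were PAF-stimulated DMSO wells for no effect and unstimulated DMSO wells for full effect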
# ABHD5 PLIN5 PPI = ABHD5-PLIN5 protein interaction inhibition | Q00G26+Q8WTS1 | Split G. princeps luciferase complementation, luminescence, 4 h | inhibition, % at 4 µM | actives 0.78% (n = 360,000);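 active means inhibition above the mean inhibition across every tested compound plus 3 SD, cut at about 22% in these data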;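 further: 0% = DMSO only wells and the 100% control is not disclosed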
# Target sequence (Q00G26 whole entry, looked up): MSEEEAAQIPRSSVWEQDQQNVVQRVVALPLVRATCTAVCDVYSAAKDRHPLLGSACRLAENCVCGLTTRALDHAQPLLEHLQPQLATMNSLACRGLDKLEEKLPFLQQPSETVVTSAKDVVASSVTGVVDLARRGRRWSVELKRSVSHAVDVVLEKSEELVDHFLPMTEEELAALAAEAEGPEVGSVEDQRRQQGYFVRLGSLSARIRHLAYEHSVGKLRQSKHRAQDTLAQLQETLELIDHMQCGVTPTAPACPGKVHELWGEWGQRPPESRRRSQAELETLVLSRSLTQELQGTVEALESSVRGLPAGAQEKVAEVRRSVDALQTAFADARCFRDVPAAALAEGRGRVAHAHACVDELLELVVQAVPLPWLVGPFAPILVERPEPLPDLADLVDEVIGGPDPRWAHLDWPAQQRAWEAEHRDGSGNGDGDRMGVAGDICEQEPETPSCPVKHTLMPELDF
# Target sequence (Q8WTS1 whole entry, looked up): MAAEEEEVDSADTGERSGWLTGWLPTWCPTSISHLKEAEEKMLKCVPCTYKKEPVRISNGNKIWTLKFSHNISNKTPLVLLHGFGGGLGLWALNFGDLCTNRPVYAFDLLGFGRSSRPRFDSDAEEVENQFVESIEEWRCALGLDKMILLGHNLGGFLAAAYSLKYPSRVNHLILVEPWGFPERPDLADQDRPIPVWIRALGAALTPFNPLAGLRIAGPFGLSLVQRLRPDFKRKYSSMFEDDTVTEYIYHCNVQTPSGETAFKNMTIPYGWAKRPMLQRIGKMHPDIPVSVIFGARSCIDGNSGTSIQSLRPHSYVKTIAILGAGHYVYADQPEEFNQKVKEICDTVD
# Peg3 prom inh-1 = Peg3 promoter activity inhibition | HeLa PEG-Prom luciferase reporter, luminescence, overnight | inhibition, % at 20 µM | actives 1.7% (n = 360,000) | AID 588405;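 active means inhibition of at least 50% at 20 µM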
# Peg3 prom inh-2 = Peg3 promoter inhibition confirmation; actives 84% (n = 1,300); inhibition, % at 20 µM; shares compounds with Peg3 prom inh-1; HeLa PEG-Prom luciferase reporter, luminescence, overnight;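 active means at 20 µM dose, 40% or more inhibition averaged across four replicates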
# * marks the source's active call; other numbers are inactive results; ? = inconclusive; . = no result given.
SMILES,MITF TRPM1 inh,KKLEB tox,HIF-2a inh,CF NFkB inh,ABHD5 PLIN5 PPI,Peg3 prom inh-1,Peg3 prom inh-2
COc1ccccc1N=Cc1c(C)[nH]n(-c2ccc(C)cc2C)c1=O,5,10,19,-9,-1,14,.
COc1cc(NC(=O)c2c(F)c(F)c(F)c(F)c2F)c(OC)cc1Cl,40,14,24,-14,-1,70*,53*
CC(NC(=O)c1ccc(NC(=O)CC2SC(N3CCCC3)=NC2=O)cc1)c1ccc(S(N)(=O)=O)cc1 (stereo unspecified),-1,-1,6,11,10,8,.
O=C(NCCc1ccccc1)c1ccc2c(c1)OCO2,53,-5,54*,11,-3,58*,52*
Cc1cc(C)n(CC(=O)N/N=C/c2ccc([N+](=O)[O-])s2)n1,47,-3,4,-3,-7,-10,.
CNCc1c(OCc2ccccc2)ccc2ccccc12,7,-29,2,9,-4,-7,.
O=C(Nc1ccc(Cl)c(-c2nc3ccccc3[nH]2)c1)c1ccc2c(c1)OCO2,1,4,-51,-22,5,-12,.
Cc1cc(C)c(CN2CCN(CCCn3cnc(C(=O)Nc4ccc(C)c(C)c4)n3)CC2)c(C)c1,84*,-37,-20,35,7,98*,97*
CCn1c(=O)c(C(=O)Nc2ccccc2)c(O)c2ccccc21,-1,9,-20,-24,3,-30,.
O=C1c2cccc3cccc(c23)C(=O)N1CCCN(C(=O)c1cccs1)c1cccc(F)c1,22,-12,21,-9,-1,52*,33
O=C(CC1SC(N2CCCC2)=NC1=O)Nc1ccc(C(=O)NCc2ccc(F)cc2)cc1 (stereo unspecified),1,2,-1,11,6,-7,.
COCCCNCCCOc1ccc(Cl)cc1C(C)(C)C,0,-2,-1,4,18,62*,40
CCOc1ccc2[nH]c3c(NCCc4ccc(OC)c(OC)c4)ncnc3c2c1,28,-17,20,-3,2,66*,65*
O=C1C(c2ccnc3ccccc23)=C(O)c2ccccc21,51,3,-10,-142,-3,88*,0
O=C(c1ccco1)N1CCN(C(c2ccccc2Cl)c2nnnn2Cc2cccs2)CC1 (stereo unspecified),3,-6,19,9,3,52*,58*
COCCNc1nc(Oc2cccc(F)c2)c2sccc2n1,.,-14,8,33,5,7,.
c1ccc(C[C@H]2CNCCN2CCCCC2CCCCC2)cc1,.,6,8,-2,0,105*,98*
CCC(=O)N(C1=C(NC(C)C)C(=O)c2ccccc2C1=O)C(C)C,27,18,11,-10,-3,19,.
CCOc1nc(NCCc2ccc(OC)c(OC)c2)nc(N2CCN(c3ccc(OC)cc3)CC2)n1,-14,-26,13,16,3,4,.
CCc1ccc(C2CC(c3ccccc3)Nc3nc(N)nn32)cc1 (stereo unspecified),-1,3,5,7,6,-1,.
COc1ccc(C(=O)c2sc(Nc3ccccc3)c(C(=O)Nc3ccc(OC)c(OC)c3)c2N)cc1,-7,-12,-78,10,-1,4,.
CCN(c1ccccc1)S(=O)(=O)c1ccc(C(=O)N(CCCN(C)C)c2nc3cc4c(cc3s2)OCO4)cc1,-3,-4,-3,24,15,52*,81*
Cc1ccc(-c2cc(C(=O)N3CCN(c4ccc(F)cc4)CC3)c3ccccc3n2)o1,-29,-6,-84,-1,8,-25,.
O=C1N=C(N2CCOCC2)S/C1=C\c1ccc(-c2ccccc2Cl)o1,-9,4,-8,-6,0,55*,18
CCN(CC)c1ccc(NC(=O)Cn2c(C(C)NC(=O)c3ccccc3)nc3ccccc32)cc1 (stereo unspecified),6,-5,-3,-2,4,78*,10
COCc1ccc(CN2CCC(C(=O)Nc3cccc(-c4cccc(Cl)c4)c3)CC2)o1,18,-9,34,15,21,103*,99*
CCOC(=O)C1=C(C)Nc2ccccc2N=C1NC(=O)C1CCN(C(=O)c2ccccc2C)CC1,4,4,11,-20,-7,20,.
CCC(=O)N1CCN(c2ccccc2NC(=O)COc2ccc(C(C)C)cc2)CC1,23,-16,21,-3,-9,31,.

# Source: PubChem BioAssay
